Source: PubChem BioAssay AID1159580 (chemical genetic matrix, 2015)
Among all 5,500 compounds or so, about 2,000 (36%) were called active. Roughly 18% stayed inconclusive and do not appear here. Cut-off read from the data, not from the text of the source: active = normalized growth mostly below about 0.91 (no sharp cut-off); inconclusive = no clear call, values can overlap the other calls; inactive = mostly above about 0.92. The list shows a part of the results.

Assay: chemical genetic growth profiling, strain panel (AID 1159580);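 note: tested at 20 µM; growth read once vehicle control cultures reached saturation at 30 °C; 1 = growth at the plate median or of vehicle wells; lower values mean less growth of the strain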
Settings: growth OD

Measured: normalized growth

Cn1cnc([N+](=O)[O-])c1Sc1ncnc2nc[nH]c12
inactive: S. cerevisiae deletion strains, locus YKL009W, strain mrt4, active compounds read low 0.983 | S. cerevisiae deletion strains, locus YKL068W, active compounds read low 0.997 | S. cerevisiae deletion strains, locus YKL085W, strain MDH1 (second series), active compounds read low 1 | S. cerevisiae deletion strains, locus YKL085W, strain MDH1, active compounds read low 1 | S. cerevisiae deletion strains, locus YKL160W, strain elf1, active compounds read low 1.04 | S. cerevisiae deletion strains, locus YKL190W, strain CNB1, active compounds read low 1.01 | S. cerevisiae deletion strains, locus YKR001C, strain vps1, active compounds read low 0.988 | S. cerevisiae deletion strains, locus YKR026C, strain gcn3, active compounds read low 1.01 | S. cerevisiae deletion strains, locus YKR091W, strain srl3, active compounds read low 1.01 | S. cerevisiae deletion strains, locus YLL001W, strain dnm1, active compounds read low 1.02 | S. cerevisiae deletion strains, locus YLL026W, active compounds read low 1.03 | S. cerevisiae deletion strains, locus YLL041C, strain sdh2, active compounds read low 1.02 | S. cerevisiae deletion strains, locus YLR027C, strain aat2, active compounds read low 1.02 | S. cerevisiae deletion strains, locus YLR039C, strain RIC1, active compounds read low 1.09 | S. cerevisiae deletion strains, locus YLR058C, strain SHM2, active compounds read low 1.01 | S. cerevisiae deletion strains, locus YLR102C, strain apc9, active compounds read low 0.993 | S. cerevisiae deletion strains, locus YLR113W, strain HOG1, active compounds read low 1.03 | S. cerevisiae deletion strains, locus YLR221C, strain rsa3, active compounds read low 1.01 | S. cerevisiae deletion strains, locus YLR258W, strain gsy2, active compounds read low 1.02 | S. cerevisiae deletion strains, locus YLR262C, strain YPT6 (second series), active compounds read low 0.996 | S. cerevisiae deletion strains, locus YLR262C, strain YPT6, active compounds read low 1.1 | S. cerevisiae deletion strains, locus YLR268W, strain sec22, active compounds read low 0.981 | S. cerevisiae deletion strains, locus YLR320W, strain mms22, active compounds read low 1.01 | S. cerevisiae deletion strains, locus YLR330W, strain CHS5, active compounds read low 1.01 | S. cerevisiae deletion strains, locus YLR342W, strain FKS1 (second series), active compounds read low 1.01 | S. cerevisiae deletion strains, locus YLR342W, strain FKS1, active compounds read low 1.02 | S. cerevisiae deletion strains, locus YLR357W, strain rsc2, active compounds read low 1 | S. cerevisiae deletion strains, locus YLR370C, strain arc18, active compounds read low 1.03 | S. cerevisiae deletion strains, locus YLR371W, strain rom2, active compounds read low 0.984 | S. cerevisiae deletion strains, locus YLR384C, strain iki3, active compounds read low 1.03 | S. cerevisiae deletion strains, locus YLR418C, strain cdc73, active compounds read low 1 | S. cerevisiae deletion strains, locus YML016C, strain PPZ1, active compounds read low 1.02 | S. cerevisiae deletion strains, locus YML032C, strain rad52, active compounds read low 0.989 | S. cerevisiae deletion strains, locus YML120C, strain ndi1, active compounds read low 0.999 | S. cerevisiae deletion strains, locus YML124C, strain tub3, active compounds read low 0.994 | S. cerevisiae deletion strains, locus YMR058W, strain fet3, active compounds read low 1.01 | S. cerevisiae deletion strains, locus YMR078C, strain ctf18, active compounds read low 0.985 | S. cerevisiae deletion strains, locus YMR125W, strain sto1, active compounds read low 1.01 | S. cerevisiae deletion strains, locus YMR129W, active compounds read low 1.01 | S. cerevisiae deletion strains, locus YMR205C, strain PFK2, active compounds read low 1.02 | S. cerevisiae deletion strains, locus YMR223W, strain ubp8, active compounds read low 0.994 | S. cerevisiae deletion strains, locus YMR231W, strain pep5, active compounds read low 1.02 | S. cerevisiae deletion strains, locus YMR263W, strain SAP30, active compounds read low 0.999 | S. cerevisiae deletion strains, locus YMR307W, strain GAS1, active compounds read low 1.11 | S. cerevisiae deletion strains, locus YNL067W, strain RPL9B, active compounds read low 0.99 | S. cerevisiae deletion strains, locus YNL071W, strain lat1, active compounds read low 1.03 | S. cerevisiae deletion strains, locus YNL153C, strain GIM3, active compounds read low 0.995 | S. cerevisiae deletion strains, locus YNL175C, strain NOP13, active compounds read low 1.01 | S. cerevisiae deletion strains, locus YNL183C, strain NPR1, active compounds read low 1 | S. cerevisiae deletion strains, locus YNL197C, strain WHI3, active compounds read low 1 | S. cerevisiae deletion strains, locus YNL209W, strain ssb2, active compounds read low 1.04 | S. cerevisiae deletion strains, locus YNL224C, strain SQS1, active compounds read low 0.966 | S. cerevisiae deletion strains, locus YNL233W, strain BNI4, active compounds read low 1 | S. cerevisiae deletion strains, locus YNL248C, strain rpa49, active compounds read low 1.06 | S. cerevisiae deletion strains, locus YNL250W, strain rad50, active compounds read low 0.99 | S. cerevisiae deletion strains, locus YNL271C, strain bni1, active compounds read low 0.993 | S. cerevisiae deletion strains, locus YNL298W, strain CLA4, active compounds read low 0.995 | S. cerevisiae deletion strains, locus YNL307C, strain MCK1, active compounds read low 0.981 | S. cerevisiae deletion strains, locus YNL322C, strain KRE1 (second series), active compounds read low 1.02 | S. cerevisiae deletion strains, locus YNL322C, strain KRE1, active compounds read low 1.01 | S. cerevisiae deletion strains, locus YNR049C, strain mso1, active compounds read low 1.01 | S. cerevisiae deletion strains, locus YNR052C, strain pop2, active compounds read low 0.99 | S. cerevisiae deletion strains, locus YOL006C, strain TOP1, active compounds read low 1 | S. cerevisiae deletion strains, locus YOL012C, strain htz1 1.34 | S. cerevisiae deletion strains, locus YOL147C, strain pex11, active compounds read low 0.988 | S. cerevisiae deletion strains, locus YOR001W, strain rrp6, active compounds read low 1.01 | S. cerevisiae deletion strains, locus YOR061W, strain CKA2, active compounds read low 1.02 | S. cerevisiae deletion strains, locus YOR069W, strain VPS5, active compounds read low 1.01 | S. cerevisiae deletion strains, locus YOR070C, strain gyp1, active compounds read low 1.03 | S. cerevisiae deletion strains, locus YOR080W, strain dia2, active compounds read low 1.02 | S. cerevisiae deletion strains, locus YOR083W, strain WHI5 (second series), active compounds read low 1.02 | S. cerevisiae deletion strains, locus YOR083W, strain WHI5, active compounds read low 0.98 | S. cerevisiae deletion strains, locus YOR106W, strain vam3, active compounds read low 1.04 | S. cerevisiae deletion strains, locus YOR136W, strain idh2, active compounds read low 0.979 | S. cerevisiae deletion strains, locus YOR144C, strain elg1, active compounds read low 0.987 | S. cerevisiae deletion strains, locus YOR184W, strain ser1, active compounds read low 0.981 | S. cerevisiae deletion strains, locus YOR231W, strain MKK1, active compounds read low 1.06 | S. cerevisiae deletion strains, locus YOR265W, strain rbl2, active compounds read low 1.02 | S. cerevisiae deletion strains, locus YOR270C, strain vph1, active compounds read low 1.05 | S. cerevisiae deletion strains, locus YOR290C, strain snf2, active compounds read low 1.04 | S. cerevisiae deletion strains, locus YOR316C, strain cot1, active compounds read low 0.996 | S. cerevisiae deletion strains, locus YPL051W, strain arl3, active compounds read low 1.04 | S. cerevisiae deletion strains, locus YPL078C, strain atp4, active compounds read low 1.03 | S. cerevisiae deletion strains, locus YPL106C, strain sse1, active compounds read low 1.03 | S. cerevisiae deletion strains, locus YPL240C, strain hsp82, active compounds read low 1.05 | S. cerevisiae deletion strains, locus YPL241C, strain CIN2, active compounds read low 1 | S. cerevisiae deletion strains, locus YPL256C, strain CLN2, active compounds read low 1.05 | S. cerevisiae deletion strains, locus YPR119W, strain clb2, active compounds read low 0.991 | S. cerevisiae deletion strains, locus YPR141C, strain kar3, active compounds read low 0.99 | S. cerevisiae deletion strains, locus YPR163C, strain tif3, active compounds read low 0.981 | S. cerevisiae deletion strains, locus YPR167C, strain met16, active compounds read low 0.989 | S. cerevisiae deletion strains, strain wtn01, active compounds read low 0.988 | S. cerevisiae strains, strain wild type, active compounds read low 1.01
